The record followed here is ChEMBL document CHEMBL1961873, “Compounds: GSK PKIS; Assays: Nanosyn kinase panel” (2012).

The target of experiment [1] is Protein kinase C gamma type (Homo sapiens) (UniProt P05129). The settings on record: at 1 µM.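 Also: each value is an averaged percent inhibition of the enzyme.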
For experiment [2], the target named is T1, Protein kinase C iota type (Homo sapiens) (UniProt P41743).
T1 sequence (whole entry): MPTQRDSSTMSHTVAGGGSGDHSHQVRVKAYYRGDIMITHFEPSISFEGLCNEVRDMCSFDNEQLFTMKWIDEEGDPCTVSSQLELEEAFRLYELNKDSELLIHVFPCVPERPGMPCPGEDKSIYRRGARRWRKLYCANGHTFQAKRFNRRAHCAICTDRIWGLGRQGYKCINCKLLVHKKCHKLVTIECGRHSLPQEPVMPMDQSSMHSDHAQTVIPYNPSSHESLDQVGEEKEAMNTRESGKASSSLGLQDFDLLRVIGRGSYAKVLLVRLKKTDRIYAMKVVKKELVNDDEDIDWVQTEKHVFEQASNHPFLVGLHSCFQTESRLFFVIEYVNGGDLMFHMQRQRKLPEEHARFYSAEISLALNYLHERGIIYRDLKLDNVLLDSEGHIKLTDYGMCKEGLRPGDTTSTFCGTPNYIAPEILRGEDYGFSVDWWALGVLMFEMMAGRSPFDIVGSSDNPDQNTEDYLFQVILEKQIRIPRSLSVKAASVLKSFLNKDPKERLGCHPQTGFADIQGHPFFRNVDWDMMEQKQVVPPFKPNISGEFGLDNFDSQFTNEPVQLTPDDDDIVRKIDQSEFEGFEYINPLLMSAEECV
The settings on record: at 0.1 µM.

The target in experiment [3] is T1, Protein kinase C iota type (Homo sapiens). The note with it: at 1 µM.
Experiment [4] deals with Protein kinase C theta type (Homo sapiens) (UniProt Q04759). The note with it: at 0.1 µM.
Chain of Protein kinase C theta type (Homo sapiens) (Q04759 whole entry, looked up): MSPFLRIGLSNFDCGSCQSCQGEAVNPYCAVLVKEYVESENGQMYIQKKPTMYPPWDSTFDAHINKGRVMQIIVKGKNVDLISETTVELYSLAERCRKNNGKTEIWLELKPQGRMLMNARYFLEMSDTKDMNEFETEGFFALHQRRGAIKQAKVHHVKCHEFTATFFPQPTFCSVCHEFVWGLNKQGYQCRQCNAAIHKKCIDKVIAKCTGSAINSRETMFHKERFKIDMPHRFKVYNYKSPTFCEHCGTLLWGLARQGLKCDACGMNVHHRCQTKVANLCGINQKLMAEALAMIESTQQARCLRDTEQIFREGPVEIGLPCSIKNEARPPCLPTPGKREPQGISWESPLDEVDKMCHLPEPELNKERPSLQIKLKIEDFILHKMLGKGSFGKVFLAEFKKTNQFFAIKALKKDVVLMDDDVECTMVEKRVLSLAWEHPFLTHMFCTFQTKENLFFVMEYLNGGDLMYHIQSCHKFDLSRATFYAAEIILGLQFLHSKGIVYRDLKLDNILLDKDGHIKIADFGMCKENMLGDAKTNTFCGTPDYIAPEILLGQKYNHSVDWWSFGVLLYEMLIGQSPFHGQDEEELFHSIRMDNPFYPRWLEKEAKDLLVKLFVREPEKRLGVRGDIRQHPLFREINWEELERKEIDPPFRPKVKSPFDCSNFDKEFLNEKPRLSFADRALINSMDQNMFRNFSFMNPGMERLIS
For experiment [5] the target is unchanged. The settings on record: at 1 µM.
Experiment [6] concerns the target Protein kinase C beta type (Homo sapiens) (UniProt P05771). The note with it: at 0.1 µM.
Experiment [7] has the same target. The settings on record: at 1 µM.
The target of experiment [8] is T2, Serine/threonine-protein kinase D1 (Homo sapiens) (UniProt Q15139).
T2 sequence (whole entry): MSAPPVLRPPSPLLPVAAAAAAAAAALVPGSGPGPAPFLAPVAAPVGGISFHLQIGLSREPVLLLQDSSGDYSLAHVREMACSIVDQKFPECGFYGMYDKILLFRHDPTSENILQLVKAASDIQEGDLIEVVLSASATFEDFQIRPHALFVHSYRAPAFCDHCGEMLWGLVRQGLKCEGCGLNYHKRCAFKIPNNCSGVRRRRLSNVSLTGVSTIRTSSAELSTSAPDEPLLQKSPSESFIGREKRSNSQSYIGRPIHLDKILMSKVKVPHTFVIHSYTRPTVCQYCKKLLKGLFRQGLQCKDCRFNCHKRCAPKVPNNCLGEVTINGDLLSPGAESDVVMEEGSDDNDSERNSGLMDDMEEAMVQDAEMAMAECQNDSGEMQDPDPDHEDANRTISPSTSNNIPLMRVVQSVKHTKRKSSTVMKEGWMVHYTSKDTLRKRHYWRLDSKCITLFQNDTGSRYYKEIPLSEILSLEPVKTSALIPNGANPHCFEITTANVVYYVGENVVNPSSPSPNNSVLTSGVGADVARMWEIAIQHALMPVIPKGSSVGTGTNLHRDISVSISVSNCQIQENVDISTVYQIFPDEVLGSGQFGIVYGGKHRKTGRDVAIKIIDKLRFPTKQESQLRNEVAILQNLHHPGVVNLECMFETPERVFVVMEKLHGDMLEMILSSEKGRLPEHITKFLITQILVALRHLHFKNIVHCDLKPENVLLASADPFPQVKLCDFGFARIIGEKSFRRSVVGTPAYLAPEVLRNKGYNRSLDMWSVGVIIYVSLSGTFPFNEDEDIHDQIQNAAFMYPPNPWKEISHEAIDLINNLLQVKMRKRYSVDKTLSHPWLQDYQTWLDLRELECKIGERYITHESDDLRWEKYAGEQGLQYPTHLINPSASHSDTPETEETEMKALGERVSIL
The note with it: at 0.1 µM.

Experiment [9] addresses T2, Serine/threonine-protein kinase D1 (Homo sapiens). The note with it: at 1 µM.
In experiment [10] the target is T3, Serine/threonine-protein kinase D2 (Homo sapiens) (UniProt Q9BZL6).
T3 sequence (whole entry): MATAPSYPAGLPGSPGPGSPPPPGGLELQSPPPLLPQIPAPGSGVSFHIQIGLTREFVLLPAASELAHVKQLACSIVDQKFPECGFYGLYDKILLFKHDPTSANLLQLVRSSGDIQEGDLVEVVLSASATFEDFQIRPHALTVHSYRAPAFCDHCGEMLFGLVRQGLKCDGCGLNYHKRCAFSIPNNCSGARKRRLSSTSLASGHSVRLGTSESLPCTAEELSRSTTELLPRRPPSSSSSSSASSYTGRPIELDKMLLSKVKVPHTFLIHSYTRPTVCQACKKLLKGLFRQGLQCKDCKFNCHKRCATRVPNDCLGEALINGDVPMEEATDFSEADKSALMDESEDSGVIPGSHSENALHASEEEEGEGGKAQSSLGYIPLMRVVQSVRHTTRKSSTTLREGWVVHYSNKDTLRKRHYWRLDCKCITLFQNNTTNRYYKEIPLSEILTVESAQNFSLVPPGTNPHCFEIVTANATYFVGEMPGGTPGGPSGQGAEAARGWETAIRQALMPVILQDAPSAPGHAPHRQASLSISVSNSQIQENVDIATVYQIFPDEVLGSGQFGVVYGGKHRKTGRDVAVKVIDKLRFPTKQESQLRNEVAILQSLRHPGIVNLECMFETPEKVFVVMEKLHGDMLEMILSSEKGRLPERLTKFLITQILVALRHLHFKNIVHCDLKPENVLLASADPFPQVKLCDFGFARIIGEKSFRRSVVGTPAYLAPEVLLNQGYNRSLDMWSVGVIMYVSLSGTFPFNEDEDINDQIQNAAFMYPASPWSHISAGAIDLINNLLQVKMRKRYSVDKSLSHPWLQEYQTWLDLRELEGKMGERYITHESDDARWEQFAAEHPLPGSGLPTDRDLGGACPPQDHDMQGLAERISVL
The settings on record: at 0.1 µM.

In experiment [11] the target is T3, Serine/threonine-protein kinase D2 (Homo sapiens). The note with it: at 1 µM.
For experiment [12], the target named is T4, Serine/threonine-protein kinase D3 (Homo sapiens) (UniProt O94806).
T4 sequence (whole entry): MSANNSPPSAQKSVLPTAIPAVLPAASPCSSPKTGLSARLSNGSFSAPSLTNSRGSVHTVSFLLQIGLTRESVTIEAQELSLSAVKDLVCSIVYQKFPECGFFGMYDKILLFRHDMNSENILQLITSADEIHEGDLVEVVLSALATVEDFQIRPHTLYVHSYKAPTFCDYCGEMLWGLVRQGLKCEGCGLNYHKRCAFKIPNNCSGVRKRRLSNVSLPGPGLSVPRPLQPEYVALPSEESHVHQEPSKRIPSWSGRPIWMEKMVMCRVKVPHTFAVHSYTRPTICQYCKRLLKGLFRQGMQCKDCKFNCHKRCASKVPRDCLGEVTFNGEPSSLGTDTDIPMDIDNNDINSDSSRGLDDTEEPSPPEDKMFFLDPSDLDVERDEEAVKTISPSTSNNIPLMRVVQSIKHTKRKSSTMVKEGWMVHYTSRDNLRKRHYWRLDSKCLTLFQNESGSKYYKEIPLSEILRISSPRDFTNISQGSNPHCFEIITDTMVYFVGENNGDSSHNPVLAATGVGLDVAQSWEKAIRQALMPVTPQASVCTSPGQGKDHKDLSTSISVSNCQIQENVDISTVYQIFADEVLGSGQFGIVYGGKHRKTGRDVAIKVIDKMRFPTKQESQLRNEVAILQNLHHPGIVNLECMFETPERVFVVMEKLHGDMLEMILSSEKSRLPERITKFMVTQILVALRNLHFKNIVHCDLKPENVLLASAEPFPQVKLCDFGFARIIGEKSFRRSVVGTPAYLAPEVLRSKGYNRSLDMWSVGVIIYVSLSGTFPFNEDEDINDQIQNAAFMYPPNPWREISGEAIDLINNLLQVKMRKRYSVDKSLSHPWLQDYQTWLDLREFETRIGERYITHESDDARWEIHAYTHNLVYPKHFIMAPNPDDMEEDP
The note with it: at 0.1 µM.

For experiment [13], the target named is T4, Serine/threonine-protein kinase D3 (Homo sapiens). The settings on record: at 1 µM.
For experiment [14], the target named is T5, cGMP-dependent protein kinase 1 (Homo sapiens) (UniProt Q13976).
T5 sequence (whole entry): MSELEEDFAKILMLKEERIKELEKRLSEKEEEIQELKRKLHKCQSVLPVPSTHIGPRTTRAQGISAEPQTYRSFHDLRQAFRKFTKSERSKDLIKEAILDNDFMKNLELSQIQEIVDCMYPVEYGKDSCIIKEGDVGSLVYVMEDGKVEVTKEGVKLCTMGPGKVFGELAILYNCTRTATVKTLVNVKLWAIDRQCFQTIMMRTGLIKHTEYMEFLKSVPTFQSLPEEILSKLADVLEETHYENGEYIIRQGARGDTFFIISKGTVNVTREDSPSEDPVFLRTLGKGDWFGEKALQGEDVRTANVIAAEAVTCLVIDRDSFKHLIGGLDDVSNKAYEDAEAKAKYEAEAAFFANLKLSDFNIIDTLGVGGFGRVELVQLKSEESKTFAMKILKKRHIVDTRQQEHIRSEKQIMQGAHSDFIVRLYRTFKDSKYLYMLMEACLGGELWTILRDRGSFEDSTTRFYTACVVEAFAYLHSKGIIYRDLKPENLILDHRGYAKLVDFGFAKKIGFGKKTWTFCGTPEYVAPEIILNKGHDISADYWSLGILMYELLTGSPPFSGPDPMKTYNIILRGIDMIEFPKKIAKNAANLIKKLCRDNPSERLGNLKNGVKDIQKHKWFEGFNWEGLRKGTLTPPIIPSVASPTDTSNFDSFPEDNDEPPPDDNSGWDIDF
The note with it: at 0.1 µM.

The target of experiment [15] is T5, cGMP-dependent protein kinase 1 (Homo sapiens). The settings on record: at 1 µM.
Experiment [16] concerns the target T6, cGMP-dependent protein kinase 2 (Homo sapiens) (UniProt Q13237).
T6 sequence (whole entry): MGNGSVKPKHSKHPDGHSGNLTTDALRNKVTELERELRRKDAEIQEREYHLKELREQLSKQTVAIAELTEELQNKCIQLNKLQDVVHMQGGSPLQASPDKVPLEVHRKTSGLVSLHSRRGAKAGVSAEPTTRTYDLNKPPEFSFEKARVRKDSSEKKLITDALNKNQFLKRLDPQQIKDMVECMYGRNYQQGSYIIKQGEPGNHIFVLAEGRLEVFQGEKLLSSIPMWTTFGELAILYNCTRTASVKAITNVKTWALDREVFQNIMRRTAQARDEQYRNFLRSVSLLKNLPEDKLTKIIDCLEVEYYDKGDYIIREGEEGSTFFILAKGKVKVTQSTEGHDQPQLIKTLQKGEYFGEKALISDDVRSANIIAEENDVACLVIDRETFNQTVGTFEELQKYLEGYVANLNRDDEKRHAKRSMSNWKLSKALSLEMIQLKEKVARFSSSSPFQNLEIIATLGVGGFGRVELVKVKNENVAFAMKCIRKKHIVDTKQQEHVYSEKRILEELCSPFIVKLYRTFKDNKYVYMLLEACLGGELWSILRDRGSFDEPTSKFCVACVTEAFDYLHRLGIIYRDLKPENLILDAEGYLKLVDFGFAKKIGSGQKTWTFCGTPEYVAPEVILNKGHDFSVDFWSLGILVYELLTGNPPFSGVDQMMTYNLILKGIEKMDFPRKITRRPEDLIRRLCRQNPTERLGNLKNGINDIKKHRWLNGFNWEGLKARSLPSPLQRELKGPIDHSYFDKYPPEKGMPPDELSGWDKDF
The settings on record: at 0.1 µM.

The target in experiment [17] is T6, cGMP-dependent protein kinase 2 (Homo sapiens). The note with it: at 1 µM.
Experiment [18] addresses T7, cAMP-dependent protein kinase catalytic subunit PRKX (Homo sapiens) (UniProt P51817).
T7 sequence (whole entry): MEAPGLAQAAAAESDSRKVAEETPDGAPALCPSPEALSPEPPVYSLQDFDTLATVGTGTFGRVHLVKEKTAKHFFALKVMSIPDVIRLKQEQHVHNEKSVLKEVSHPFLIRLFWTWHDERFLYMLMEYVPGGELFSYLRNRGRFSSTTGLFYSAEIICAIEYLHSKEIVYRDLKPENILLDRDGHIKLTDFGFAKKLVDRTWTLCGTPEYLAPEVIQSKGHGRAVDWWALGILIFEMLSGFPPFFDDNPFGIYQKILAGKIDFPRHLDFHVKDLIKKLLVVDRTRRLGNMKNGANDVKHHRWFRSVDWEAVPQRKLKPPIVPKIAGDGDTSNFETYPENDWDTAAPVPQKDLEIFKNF
The note with it: at 0.1 µM.

The target of experiment [19] is T7, cAMP-dependent protein kinase catalytic subunit PRKX (Homo sapiens). The note with it: at 1 µM.
The target of experiment [20] is Rho-associated protein kinase 1 (Homo sapiens) (UniProt Q13464). The note with it: at 0.1 µM.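 Also: values are mean percent inhibition of ROCK1.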
Chain of Rho-associated protein kinase 1 (Homo sapiens) (Q13464 2-1354 limits assumed): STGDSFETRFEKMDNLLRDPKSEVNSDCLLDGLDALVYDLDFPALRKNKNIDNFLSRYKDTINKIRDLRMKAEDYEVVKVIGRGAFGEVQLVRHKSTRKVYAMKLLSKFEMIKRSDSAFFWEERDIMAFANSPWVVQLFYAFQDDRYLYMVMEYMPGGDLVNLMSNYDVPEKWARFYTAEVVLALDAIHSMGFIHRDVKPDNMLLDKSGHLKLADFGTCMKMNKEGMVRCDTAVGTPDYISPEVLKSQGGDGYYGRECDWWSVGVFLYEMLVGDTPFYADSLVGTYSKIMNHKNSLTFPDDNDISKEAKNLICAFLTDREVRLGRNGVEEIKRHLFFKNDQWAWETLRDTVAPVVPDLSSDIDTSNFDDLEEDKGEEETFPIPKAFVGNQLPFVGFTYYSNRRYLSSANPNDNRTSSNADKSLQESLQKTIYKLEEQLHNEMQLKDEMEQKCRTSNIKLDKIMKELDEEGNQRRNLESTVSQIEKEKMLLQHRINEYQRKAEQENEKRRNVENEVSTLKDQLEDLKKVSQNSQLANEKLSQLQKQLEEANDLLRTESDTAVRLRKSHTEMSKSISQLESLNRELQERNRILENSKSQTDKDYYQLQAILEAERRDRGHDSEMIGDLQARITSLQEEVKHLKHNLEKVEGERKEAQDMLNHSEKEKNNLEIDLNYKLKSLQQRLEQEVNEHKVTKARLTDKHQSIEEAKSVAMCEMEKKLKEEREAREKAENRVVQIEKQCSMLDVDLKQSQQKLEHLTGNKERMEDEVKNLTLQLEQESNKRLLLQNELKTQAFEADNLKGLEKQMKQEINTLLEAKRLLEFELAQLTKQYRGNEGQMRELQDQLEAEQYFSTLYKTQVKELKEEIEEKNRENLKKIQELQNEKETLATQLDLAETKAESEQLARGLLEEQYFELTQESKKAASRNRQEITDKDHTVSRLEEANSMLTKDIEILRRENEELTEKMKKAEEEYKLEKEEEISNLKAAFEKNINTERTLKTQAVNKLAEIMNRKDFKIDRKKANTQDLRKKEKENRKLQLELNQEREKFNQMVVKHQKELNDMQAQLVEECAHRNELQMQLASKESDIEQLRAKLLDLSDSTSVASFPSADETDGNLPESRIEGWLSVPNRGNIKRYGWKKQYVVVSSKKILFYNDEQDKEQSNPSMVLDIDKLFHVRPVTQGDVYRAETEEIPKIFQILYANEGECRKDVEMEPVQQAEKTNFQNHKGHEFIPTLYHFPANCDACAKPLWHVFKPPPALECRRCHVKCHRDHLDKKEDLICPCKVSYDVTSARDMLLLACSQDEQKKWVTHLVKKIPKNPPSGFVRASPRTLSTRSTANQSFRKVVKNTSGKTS

The structures appear in SMILES notation.

Chain of Protein kinase C beta type (Homo sapiens) (P05771 2-671 limits assumed): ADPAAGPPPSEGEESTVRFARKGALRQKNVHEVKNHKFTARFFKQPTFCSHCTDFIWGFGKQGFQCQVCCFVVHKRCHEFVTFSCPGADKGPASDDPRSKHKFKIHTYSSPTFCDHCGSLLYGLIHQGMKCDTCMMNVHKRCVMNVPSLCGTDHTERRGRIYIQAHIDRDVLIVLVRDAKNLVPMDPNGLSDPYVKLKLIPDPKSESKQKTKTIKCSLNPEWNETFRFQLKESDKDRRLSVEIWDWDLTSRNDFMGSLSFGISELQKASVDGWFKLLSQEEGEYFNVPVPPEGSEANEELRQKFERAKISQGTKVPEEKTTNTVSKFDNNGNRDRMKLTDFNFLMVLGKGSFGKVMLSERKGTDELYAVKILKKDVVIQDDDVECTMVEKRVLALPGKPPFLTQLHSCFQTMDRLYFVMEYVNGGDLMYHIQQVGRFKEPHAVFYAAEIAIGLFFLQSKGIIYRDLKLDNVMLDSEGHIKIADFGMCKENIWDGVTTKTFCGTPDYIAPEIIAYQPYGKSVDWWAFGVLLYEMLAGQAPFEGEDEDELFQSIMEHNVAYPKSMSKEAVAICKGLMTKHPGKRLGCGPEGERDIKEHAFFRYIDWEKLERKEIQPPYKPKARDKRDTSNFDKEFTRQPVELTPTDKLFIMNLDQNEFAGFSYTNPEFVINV

In the case of `CS(=O)(=O)CCNCc1cc(-c2cc3c(Nc4ccc(OCc5cccc(F)c5)c(Cl)c4)ncnc3s2)cs1`, the inhibition in experiment [1] is 0.58%; in [2], 1.33%; in [3] it was 1.53%; in [4], 2.91%; in experiment [5] it was 4.44%; in [6], 0.62%. For the same compound, the inhibition in experiment [7] is 2%; in experiment [8] it was 4.69%; in [9], 8.12%; in experiment [10], 4.1%; in experiment [11], 4.68%; in experiment [12], 4.68%. Further, the inhibition in experiment [13] is 5.41%; in [14], 4.85%; in experiment [15], 8.33%; in [16], 3.09%; in experiment [17], 4.67%; in experiment [18] it was 1.65%. Moreover, the inhibition in [19] turned out to be 2.04%; in experiment [20] it was 3.25%.
Consider `COc1cc(N2CCN(C(C)C)CC2)ccc1Nc1nc(Nc2ccc(F)cc2C(=O)NC[C@@H](O)CO)c2cc[nH]c2n1`, for which the inhibition is 7.34% in experiment [1]; 2.87% in experiment [2]; 0.36% in experiment [3]; 3.85% in experiment [4]; 6.2% in experiment [5]; 1.04% in [6]. In addition, the inhibition in experiment [7] came to 2.5%; in [8], 1.65%; in [9] it was 13.4%; in [10], 3.16%; in experiment [11] it was 17.5%; in experiment [12], 3.93%. Moreover, the inhibition in experiment [13] is 20.7%; in experiment [14] it was 7.74%; in experiment [15], 35.1%; in experiment [16] it was 2.82%; in experiment [17], 8.2%; in experiment [18], 2.99%. The results for the inhibition in [19] and in experiment [20] were 6.02% and 1.24%, respectively.
